Test results from the supplement of paper PMC8728848.
This is one part of a sample in which the strongest signals are shown more often than they occur.

Legend:
Assay in all cases: glycan array binding signal (z-score within array); higher = stronger binding
Conditions in all cases: glycan notation: IUPAC condensed, linker removed
[1] = target: Fuc(a1-3)[Gal(b1-4)]GlcNAc
In short: (§1)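 The binding signal is a Z-score computed within each array. Data were drawn from 3228 arrays in the Consortium for Functional Glycomics database, restricted to those with a known protein sequence. Scores were averaged over arrays of the same protein sequence at different concentrations or buffers, and over linkers, and negative values can be taken as non-binding.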

Gal(a1-3)Gal(b1-3)GlcNAc = target: Gal(a1-3)Gal(b1-3)GlcNAc
In short: as §1

[2] = target: Gal(b1-4)GlcNAc(b1-3)Gal(b1-4)GlcNAc
In short: as §1

Gal3S6S(b1-4)GlcNAc6S = target: Gal3S6S(b1-4)GlcNAc6S
In short: as §1

Glc(a1-4)Glc = target: Glc(a1-4)Glc
In short: as §1

Glc(a1-6)Glc(a1-6)Glc = target: Glc(a1-6)Glc(a1-6)Glc
In short: as §1

Glc(b1-4)Glc = target: Glc(b1-4)Glc
In short: as §1

GlcA(b1-3)Gal = target: GlcA(b1-3)Gal
In short: as §1

[3] = target: GlcNAc(a1-3)Gal(b1-4)GlcNAc
In short: as §1

[4] = target: Man(a1-2)Man(a1-2)Man(a1-6)[Man(a1-3)]Man
In short: as §1

[5] = target: Man(a1-2)Man(a1-3)[Man(a1-6)]Man(a1-6)[Man(a1-2)Man(a1-3)]Man(b1-4)GlcNAc(b1-4)GlcNAc
In short: as §1

[6] = target: Neu5Ac(a2-3)Gal(b1-3)[Fuc(a1-4)]GlcNAc
In short: as §1

Neu5Ac(a2-3)Gal(b1-4)Glc = target: Neu5Ac(a2-3)Gal(b1-4)Glc
In short: as §1

[7] = target: Neu5Ac(a2-3)[GalNAc(b1-4)]Gal(b1-4)GlcNAc
In short: as §1

[8] = target: Neu5Gc(a2-3)Gal(b1-3)GlcNAc
In short: as §1

B1: FaeGac (Escherichia coli) (protein)
chain: WMTGDFNGSVDIGGSITADDYRQKWEWKVGTGLNGFGNVLNDLTNGGTKLTITVTGNKPILLGRTKEAFATPVTGGVDGIPHIAFTDYEGASVVLRKPDGETNKNGLAYFVLPMKNAGGTKVGSVKVNASYAGVLGRGGVTSADGELLSLFADGLSSIFYGGLPRGSELSAGSAAAARTKLFGSLSRDDILGQIQRVNANVTSLVDVAGSYRENMEYTDGNVVSAAYALGIANGQTIEATFNQAVTTSTQWSAPLNVAITYY
glycan array binding signal (z-score) [1]: -0.598
glycan array binding signal (z-score) (Gal(a1-3)Gal(b1-3)GlcNAc): -0.126
glycan array binding signal (z-score) [2]: -0.084
glycan array binding signal (z-score) (Gal3S6S(b1-4)GlcNAc6S): 1.17
glycan array binding signal (z-score) (Glc(a1-4)Glc): 5.96
glycan array binding signal (z-score) (Glc(a1-6)Glc(a1-6)Glc): 6.71
glycan array binding signal (z-score) (Glc(b1-4)Glc): 4.43
glycan array binding signal (z-score) (GlcA(b1-3)Gal): -0.705
glycan array binding signal (z-score) [3]: 0.229
glycan array binding signal (z-score) [4]: 3.1
glycan array binding signal (z-score) [5]: 0.527
glycan array binding signal (z-score) [6]: 0.445
glycan array binding signal (z-score) (Neu5Ac(a2-3)Gal(b1-4)Glc): -0.81
glycan array binding signal (z-score) [7]: -0.863
glycan array binding signal (z-score) [8]: -0.826
